KDM4E inh – JMJD2E (human) inhibition. JMJD2E catalytic domain, FDH-coupled NADH fluorescence (FDH is formaldehyde dehydrogenase). B2RXH2. hit rate 1.6% among 230,000. AID 2147. Potency, µM (doses to about 57.1 µM), for the others: top-dose activity change, negative = inhibition, actives largely listed as inhibitors; active means well fitted inhibition curve with a large enough effect, not every such curve was filed as active; inconclusive means small, poorly fitted or top-dose-only effect, or another doubt; inactive means no such curve, though single readings can be large or run the other way;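 further: potency means the concentration at half of the fitted maximal effect; 0% = wells with enzyme and -100% = buffer wells without enzyme; nearly all actives have a fitted effect of over 50% in size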
Target sequence (B2RXH2 1-337 limits assumed): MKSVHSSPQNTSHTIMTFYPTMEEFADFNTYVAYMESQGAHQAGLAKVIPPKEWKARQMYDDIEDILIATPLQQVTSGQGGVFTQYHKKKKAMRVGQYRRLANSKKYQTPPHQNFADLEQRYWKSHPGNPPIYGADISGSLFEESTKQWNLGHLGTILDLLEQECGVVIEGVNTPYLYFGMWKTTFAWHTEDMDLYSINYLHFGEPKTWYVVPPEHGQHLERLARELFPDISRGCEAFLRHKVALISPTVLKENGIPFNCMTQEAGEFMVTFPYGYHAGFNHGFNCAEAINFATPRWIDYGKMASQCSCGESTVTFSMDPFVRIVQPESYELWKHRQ
Tau fluor counter – counter-screen for tau fibril formation inhibitors. Potency, µM (highest dose often 57.7 µM), without a hit: at the highest dose activity change, negative = decrease. hit rate 0.93% among 280,000. tau K18 P301L Alexa594 fluorescence, heparin fibrillization. AID 1463; further: potency means the concentration at half of the fitted maximal effect; nearly all actives have a fitted effect of over 55% in size
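Human K18 P301L tau (15 uM unlabeled plus 0.24 uM Alexa 594-labeled, final) in 100 mM sodium acetate pH 7 was mixed with compound and 20 uM heparin and incubated 6 hr at 37 C.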
NPSR antagonist – blocks cAMP signaling of the human neuropeptide S receptor; AID 1461; hit rate 1% among 220,000; CHO-NPSR cells, cAMP TR-FRET, antagonist mode; Q6W5P4; Potency, µM (titrated, usually from 38.3 µM), for inactives: at the top dose activity change, negative = inhibition, usual class: inhibitors; further: potency means the concentration at half of the fitted maximal effect; nearly all actives have a fitted effect of over 50% in size
PNC assembly inh – perinucleolar compartment assembly inhibition; PC3M PTB-GFP, PNC prevalence imaging, 16 h; hits give low values; activity change (PNC), negative = inhibition, % at 10 µM; hit rate 3.1% among 140,000;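 active means readout at or below -70, meaning at least 70% loss of cells showing the perinucleolar compartment, a nuclear body marking cancer cells; inconclusive means readout between -30 and a set limit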;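 further: plate controls were DMSO wells for no effect and camptothecin positive control wells for full effect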
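Read-out is percentage of cells bearing a perinucleolar compartment, from automated 20x imaging of fixed, Hoechst-stained PC3M PTB-GFP cells. Cells were seeded 4 h, then exposed 16 h to compound (23 nl of library stock) in duplicate plates.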
Tau FP inhib – inhibitors of human tau fibril formation; K18 P301L tau heparin fibrillization, Alexa594 FP, 6 h; Potency, µM (titrated, usually from 57.7 µM), for the others: top-dose activity, negative = inhibition, actives largely listed as inhibitors; hit rate 0.39% among 280,000; further: potency means the concentration at half of the fitted maximal effect; nearly all actives have a fitted effect of over 55% in size
Target sequence (P10636 561-689 P618L limits assumed): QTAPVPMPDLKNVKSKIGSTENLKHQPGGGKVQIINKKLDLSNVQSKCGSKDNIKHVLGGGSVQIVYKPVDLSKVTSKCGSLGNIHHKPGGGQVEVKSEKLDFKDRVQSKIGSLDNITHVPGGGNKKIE
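Steps: dispense K18 P301L tau (15 uM plus 0.24 uM Alexa 594 tracer, final) in pH 7 sodium acetate; add compound; add heparin (20 uM final); incubate 6 hr, 37 C; add ThT (30 uM final); after 1 hr ambient, read FP.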
Tau ThT inhib – inhibitors of human tau fibril formation, thioflavin T binding. AID 1460. Potency, µM (doses to about 57.4 µM), inactives show at the highest dose activity, negative = inhibition, most hits filed as inhibitors. hit rate 2.1% among 270,000. P10636. recombinant tau K18 P301L, heparin-induced fibrillization, ThT fluorescence; further: potency means the concentration at half of the fitted maximal effect; nearly all actives have a fitted effect of over 55% in size
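Using a mix of unlabeled (15 uM) and Alexa 594-labeled (0.24 uM) tau K18 P301L, heparin-triggered fibrillization over 6 hr at 37 C was scored by ThT fluorescence.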
The depositor's hits bear a star; [ ] = dose if it differs, or a comment. The list is not random: actives were taken first. Their share in the collection is about 5.1%. Unless noted, the call rests on the fitted dose curve; in most records, active means well fitted curve in the direction sought with a large enough effect; inconclusive means small, poorly fitted or top-dose-only effect, or another doubt; inactive means no such curve, though single readings can be large; an effect the other way counts as inactive or inconclusive. Unless noted, on the % scale 0 is the no-effect control and ±100 the full control effect.

For C=CCN1C(=O)/C(=c2\sc3nc(=O)c(Cc4ccccc4)nn3c2=O)c2ccccc21 the results were KDM4E inh -12%, Tau fluor counter -23%, NPSR antagonist 6%, Tau FP inhib inconclusive and Tau ThT inhib 18µM*.
`CCOC(=O)c1ccccc1NC(=O)c1cncc(Br)c1` gave KDM4E inh -10%, Tau fluor counter 4%, NPSR antagonist inconclusive, PNC assembly inh -93*, Tau FP inhib 2% and Tau ThT inhib 10%.
Screening Cc1[nH]n(-c2ccccc2)c(=S)c1C=Nc1ccc([N+](=O)[O-])cc1 returned KDM4E inh 6.3µM*, Tau fluor counter -19%, NPSR antagonist -5%, PNC assembly inh 118, Tau FP inhib inconclusive and Tau ThT inhib 25µM*.
Cc1cn(C)c(CC(=O)N2CCN(c3cccc(C(F)(F)F)c3)CC2)c1C(=O)O was read as Tau fluor counter 3%, Tau FP inhib -11% and Tau ThT inhib 10%.
For Cc1cc(C(F)(F)F)n2nc(C(=O)O)c(Cl)c2n1 the results were KDM4E inh -7%, Tau fluor counter -3%, NPSR antagonist 5%[46.1 µM], PNC assembly inh -90*, Tau FP inhib -10% and Tau ThT inhib 0%.
CCOC(=O)c1cnc2ccc(C(=O)OC)cc2c1Nc1ccc(N2CCOCC2)cc1 was read as Tau fluor counter inconclusive, Tau FP inhib -1% and Tau ThT inhib 14µM*.
For CC(=O)Nc1ccccc1 the results were KDM4E inh -2%, Tau fluor counter -1%, Tau FP inhib 8% and Tau ThT inhib -1%.
CC(C)(C)c1csc(NC(=O)c2ccc(Cl)s2)n1 was read as KDM4E inh inconclusive, Tau fluor counter -22%, NPSR antagonist inconclusive, PNC assembly inh 22, Tau FP inhib -1% and Tau ThT inhib -18%.
Screening COc1ccccc1CNC(=O)CCn1c(=O)c2ccccc2n(CC(=O)Nc2cc(Cl)ccc2C)c1=O returned Tau fluor counter 6%, Tau FP inhib -16% and Tau ThT inhib 11%.
For Cc1ccc(Nc2nnc(SCC(=O)Nc3cccc(S(=O)(=O)N4CCCCC4)c3)s2)cc1 the results were KDM4E inh 5%, Tau fluor counter 7.9µM*[quencher], NPSR antagonist 7%, PNC assembly inh -7, Tau FP inhib -13% and Tau ThT inhib -1%.
For COc1ccc(CCNC(=O)C(=O)NCC(c2ccco2)S(=O)(=O)c2ccc(C)cc2)cc1 (stereo unspecified) the results were Tau fluor counter -2%, Tau FP inhib -7% and Tau ThT inhib 5%.
`CN1CCN(C(c2ccccc2)c2sc3nc(-c4ccco4)nn3c2O)CC1` (stereo unspecified) gave Tau fluor counter 0%, Tau FP inhib -2% and Tau ThT inhib -3%.
Screening CCOC(=O)c1cccc(NC(=O)CC2C(=O)N(c3ccc(C)cc3)C(=O)N2Cc2cccc(OC)c2)c1 (stereo unspecified) returned Tau fluor counter inconclusive, Tau FP inhib -6% and Tau ThT inhib 4%.
COc1ccc2c(c1)CCc1sc(NC(=O)c3ccc(Cl)cc3)nc1-2 was read as Tau fluor counter 8.9µM*[quencher], Tau FP inhib inconclusive and Tau ThT inhib 11µM*.
CSc1cccc(NC(=O)Cn2ncn3c(cc4ccccc43)c2=O)c1 was read as Tau fluor counter 20µM*[quencher], Tau FP inhib -8% and Tau ThT inhib -16%.
COc1ccccc1C1N(c2cc(Cl)ccc2OC)C(=O)C2CCCN21 (stereo unspecified) was read as KDM4E inh 2%, Tau fluor counter 2%, NPSR antagonist -16%[46.1 µM], PNC assembly inh -106*, Tau FP inhib -5% and Tau ThT inhib 0%.

Bioassay records (PubChem)
